Most compounds without a hit are left out; they make up all but 0.45% or so of the library.
NCOA1 inh = inhibitors of human steroid receptor coactivator 1 (SRC1) | Q15788 | HEK293 GAL4-SRC1 luciferase reporter, luminescence | actives 0.12% (n = 360,000) | inhibition, % at 3.6 µM | AID 588354;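 active = inhibition above the campaign mean plus 3 SD, with each screening campaign given its own cutoff, cut at about 60% in these data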;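 also: 0% = DMSO treated cells and 100% = gossypol at 36 µM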
LGR2 antag = Drosophila LGR2 receptor signaling inhibition | HEK293 LGR2, CRE-luciferase, bursicon-stimulated, 4 h | actives 0.35% (n = 380,000) | inhibition, % at 9.99 µM;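 active = drop in luminescence signal, shown as inhibition above about 50% in the replicate tests, limit read from the data, passing the limit was not always enough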;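 also: agonist challenge used bursicon conditioned medium at about half maximal strength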
NCOA2 inhibitor = inhibits human steroid receptor coactivator 2; Q15596; HEK293 GAL4-SRC2 luciferase reporter, luminescence; inhibition, % at 9 µM; actives 0.17% (n = 370,000);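 active = inhibition above the mean inhibition of all tested compounds plus 3 SD, set per campaign, cut at about 52% in these data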;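 also: 0% = DMSO treated cells and 100% = cells given Gossypol at 36 µM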
SRC3 inh = inhibits human SRC3 coactivator | Q9Y6Q9 | HEK293 GAL4-SRC3 luciferase reporter, luminescence | inhibition, % at 3.6 µM | actives 0.17% (n = 360,000);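 active = inhibition above a per-campaign cutoff, the mean of all compounds plus 3 SD, cut at about 60% in these data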;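 also: 0% = DMSO-treated cells and 100% = gossypol-treated cells at 36 µM; higher means less SRC3-driven luciferase light from the GAL4 reporter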
LRH-1 inv ag = NR5A2 inverse agonism in reporter assay | AID 602396 | actives 0.13% (n = 360,000) | inhibition, % at 3.6 µM | HEK293T StAR-luciferase reporter, LRH-1 transfected, 24 h;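 active = inhibition above the mean inhibition of all tested compounds plus 3 SD, cut at about 73% in these data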;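 also: 0% = DMSO wells and 100% = reporter-only cells lacking LRH-1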
Target sequence (O00482 whole entry, looked up): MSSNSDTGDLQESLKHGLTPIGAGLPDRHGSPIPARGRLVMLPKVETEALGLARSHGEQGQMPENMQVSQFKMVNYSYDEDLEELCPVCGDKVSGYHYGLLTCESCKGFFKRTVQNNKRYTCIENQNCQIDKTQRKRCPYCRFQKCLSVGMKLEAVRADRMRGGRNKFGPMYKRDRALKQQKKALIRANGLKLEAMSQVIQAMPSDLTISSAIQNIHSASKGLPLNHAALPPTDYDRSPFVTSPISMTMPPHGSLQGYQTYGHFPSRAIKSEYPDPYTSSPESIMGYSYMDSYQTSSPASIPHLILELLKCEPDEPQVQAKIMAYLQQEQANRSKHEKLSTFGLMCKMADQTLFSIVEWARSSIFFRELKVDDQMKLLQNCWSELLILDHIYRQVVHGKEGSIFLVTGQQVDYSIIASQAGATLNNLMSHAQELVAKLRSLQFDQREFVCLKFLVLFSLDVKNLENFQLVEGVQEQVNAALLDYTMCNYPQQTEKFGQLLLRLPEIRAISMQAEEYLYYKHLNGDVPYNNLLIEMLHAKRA
Starred values were filed as active, the others as inactive; · = no result shown.

SMILES	NCOA1 inh	LGR2 antag	NCOA2 inhibitor	SRC3 inh	LRH-1 inv ag
O=C(Cc1ccccn1)N1CCCCN2[C@H](CO)[C@H](c3ccc(-c4ccccc4F)cc3)[C@@H]2C1	·	1.9	·	·	·
COC(=O)[C@@H]1[C@@H](CO)[C@@H]2Cn3c(ccc(C4=CCCC4)c3=O)[C@H]1N2S(=O)(=O)c1cn(C)cn1	·	-4.4	·	·	·
CCOC(=O)[C@]12Cc3cc(C)ccc3[C@H]1N(C(C)C)C(=O)c1ccccc12	·	69.0*	20.6	·	8.6
CCCN1[C@@H]2c3ccc(-c4cccc(OC)c4)c(=O)n3C[C@H]1[C@H](CO)[C@H]2C(=O)OC	·	-8.2	·	·	·
Cc1ccc(OC(=O)N(C)C[C@H]2OCc3ccccc3-c3c(n(C)c4ccccc34)C(=O)N([C@H](C)CO)C[C@@H]2C)cc1	·	18.9	·	·	·
O=C(Cc1ccccc1)N1CC2(C1)[C@H](c1ccccc1)[C@H](CO)N2Cc1cccc(F)c1	·	-9.0	·	·	·
C[C@@H]1O[C@@H](O[C@@H]2C=C3CC[C@@H]4C(CC[C@]5(C)[C@@H](c6ccc(=O)oc6)CC[C@]45O)[C@@]3(C)CC2)[C@H](O)[C@H](O)[C@H]1O (some centres not stated)	93.3*	86.0*	58.1*	91.3*	99.5*
COC(=O)[C@@H]1[C@@H](CO)[C@@H]2Cn3c(ccc(-c4ccccc4OC)c3=O)[C@H]1N2Cc1ccccc1	·	6.9	·	·	·
CCOC(=O)[C@]12Cc3cc(OC)ccc3[C@H]1N(Cc1ccccc1)C(=O)c1ccccc12	6.4	11.8	-8.7	-9.2	11.0
Cc1nn(Cc2ccc(Cl)cc2Cl)c(Cl)c1C(=O)O	2.2	-10.9	-3.7	-0.7	2.5
Cc1ccccc1-c1ccc([C@@H]2[C@H](CO)N3CCCCN(C(=O)Cc4ccccn4)C[C@@H]23)cc1	·	0.8	·	·	·
C[C@@H]1O[C@@H](O[C@@H]2C=C3CCC4C(CC[C@]5(C)[C@@H](c6ccc(=O)oc6)CC[C@]45O)[C@@]3(C)CC2)[C@H](O)[C@H](O)[C@H]1O (some centres not stated)	90.3*	0.1	71.2*	92.5*	102.9*
CC(=O)OC[C@]12CCC(C)=C[C@H]1O[C@@H]1[C@H](O)[C@@H](OC(C)=O)[C@@]2(C)[C@]12CO2	95.1*	103.9*	74.8*	95.4*	101.9*
N#CC(C#N)=NNc1ccc(-n2ccc(C(F)(F)F)n2)cc1	32.1	78.4*	0.3	44.6	30.4
CCC(=O)N1[C@@H]2Cn3c(ccc(-c4cccc(F)c4)c3=O)[C@H]1[C@@H](C(=O)OC)[C@@H]2CO	·	5.0	·	·	·
CC1OC(OC2CC(O)C3(CO)C4C(O)CC5(C)C(C6=CC(=O)OC6)CCC5(O)C4CCC3(O)C2)C(O)C(O)C1O (configuration not stated)	90.1*	89.6*	72.8*	91.9*	103.0*
C[CH2][Hg][S]c1ccccc1C(=O)O	-137.6	95.6*	-157.0	-101.2	-32.9
O=C(O)[C@@H]1[C@@H](CO)[C@@H]2Cn3c(ccc(-c4cccnc4)c3=O)[C@H]1N2S(=O)(=O)c1ccccc1F	·	-21.4	·	·	·
CC=Cc1ccc2n(c1=O)C[C@H]1[C@H](CO)[C@@H](C(=O)OC)[C@@H]2N1CC1CCCC1 (mixture of isomers)	·	-2.3	·	·	·
N#Cc1cccc(-c2ccc([C@H]3[C@H](CO)N4CCCCN(C(=O)Cc5cccnc5)C[C@@H]34)cc2)c1	·	-16.0	·	·	·
Cc1cc(C)n(-c2ccc(NN=C(C#N)C#N)cc2)n1	16.9	81.9*	16.6	39.0	10.8
CCc1nc2ccc(Br)cc2c(=O)n1-c1ccccc1C(F)(F)F	6.4	-4.7	12.1	0.9	9.2
CC[C@@H](O)C[C@H]1CCC[C@@]2(C[C@@H]3OC(=O)/C=C/[C@@](C)(O)[C@@H](O)[C@H](C)[C@@H](O)[C@H](OC4CCC(N(C)C)C(C)O4)[C@@H](O)[C@](C)(O)CCCCC/C=C/[C@@H]4CC(C)(C)O[C@@]4(O)C[C@H](O2)[C@H]3C)O1 (some centres not stated)	69.2*	·	-17.1	73.3*	91.6*
CCCN1[C@@H]2Cn3c(ccc(-c4ccccc4)c3=O)[C@H]1[C@@H](C(=O)OC)[C@@H]2CO	·	5.4	·	·	·
CCN(CC)S(=O)(=O)c1ccc(NN=C(C#N)C#N)cc1	7.5	·	28.9	15.6	-18.5
SMILES	NCOA1 inh	LGR2 antag	NCOA2 inhibitor	SRC3 inh	LRH-1 inv ag
COc1ccc(C(=O)N/N=C/C23CC[C@@H](O)CC2(O)CC[C@@H]2[C@@H]3CCC3(C)C(C4=CC(=O)OC4)CCC23O)cc1 (some centres not stated)	5.7	17.1	-52.5	18.2	9.6
C[C@H]1CN([C@@H](C)CO)C(=O)c2c(c3ccccc3n2C)-c2ccccc2CO[C@@H]1CN(C)C(=O)Oc1ccccc1	·	-4.9	·	·	·
CC(=O)C1CCC2(O)C3CCC4=CC(=O)CCC4(C)C3CCC12C (configuration not stated)	2.2	2.9	1.3	-4.3	16.2
CCC(=O)N1[C@@H]2c3ccc(-c4cccc(F)c4)c(=O)n3C[C@H]1[C@H](CO)[C@H]2C(=O)OC	·	-4.3	·	·	·
CC(=O)OC1CC(OC2C(O)CC(OC3C(O)CC(OC4CCC5(C)C(CCC6C5CCC5(C)C(C7=CC(=O)OC7)CCC65O)C4)OC3C)OC2C)OC(C)C1OC1OC(CO)C(O)C(O)C1O (configuration not stated)	91.5*	85.8*	60.3*	89.3*	98.8*
CCCc1nc2ccc(Br)cc2c(=O)n1-c1ccc([N+](=O)[O-])c(C(F)(F)F)c1	35.2	27.9	5.8	63.6*	5.9
CCCCCN1C(=O)c2ccccc2[C@@]2(C(=O)OCC)Cc3cc(OC)ccc3[C@@H]12	·	64.5*	-7.6	·	15.7
C[C@@H]1O[C@@H](O[C@H]2C[C@@H](O)[C@]3(CO)[C@H]4[C@H](O)C[C@]5(C)[C@@H](C6COC(=O)C6)CC[C@]5(O)[C@@H]4CC[C@]3(O)C2)[C@H](O)[C@H](O)[C@H]1O (some centres not stated)	68.7*	81.2*	19.4	57.0	98.8*
CC(C)[C@H]1C(=O)O[C@H](C(C)C)C(=O)N(C)[C@@H](C(C)C)C(=O)O[C@H](C(C)C)C(=O)N(C)[C@@H](C(C)C)C(=O)O[C@H](C(C)C)C(=O)N1C	37.1	·	·	70.0*	-14.6
O=C1CN=C(c2ccc[nH]2)c2cc(Cl)ccc2N1	53.0	-2.6	53.0*	51.1	40.5
N=c1c2c(n(Cc3ccc(Cl)cc3Cl)c3c1CCC3)CCCC2	49.4	·	·	42.8	81.9*
COc1ccc(-c2ccc([C@@H]3[C@@H](CO)N4CCCCN(C(=O)Cc5ccccc5)C[C@H]34)cc2)cc1	·	0.2	·	·	·
Cc1[nH]nc2ccc(-c3cncc(OC[C@@H](N)Cc4c[nH]c5ccccc45)c3)cc12	93.5*	·	·	93.7*	99.4*
CC(C)COC(=O)c1ccccc1C(=O)OCC(C)C	2.6	2.6	5.2	12.7	-7.6

High-throughput results deposited in PubChem BioAssay by several laboratories.
